High-throughput results deposited in PubChem BioAssay by National Center for Advancing Translational Sciences (NCATS).
Hits are enriched below; roughly 0.88% of the tested compounds scored in any of these assays.
Six1-Eya2 inh: blocks human Six1 binding to Eya2; activity change, % (test concentration not listed); hit rate 0.56% among 360,000; AlphaScreen GST-Six1/His-Eya2 binding, biochemical; hits give low values; note: % is set by controls: 0 for no effect and ±100 for the full control effect
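AlphaScreen with GST-Six1 and His-Eya2 (5X mix: 250 nM and 500 nM), glutathione donor and nickel acceptor beads; buffer 50 mM Tris pH 8.0, 300 mM NaCl, 1 mM TCEP; 1 h at 37 C in the dark.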
RGS4 inhibitor: blocks human RGS4-accelerated GTP hydrolysis; Potency, µM (series often up to 114 µM), for the others: at the highest dose activity change, negative = inhibition, actives largely listed as inhibitors; Transcreener GDP fluorescence polarization, RGS4-accelerated GTP hydrolysis; AID 504845; hit rate 0.039% among 390,000; active = well fitted curve in the direction sought with a large enough effect; inconclusive = small, poorly fitted or top-dose-only effect, or another doubt; inactive = no such curve, though single readings can be large; an effect the other way counts as inactive or inconclusive; note: potency is the fitted concentration of half-maximal effect; % is set by controls: 0 for no effect and ±100 for the full control effect; nearly all actives have a fitted effect of over 75% in size
Target sequence (P49798 whole entry, looked up): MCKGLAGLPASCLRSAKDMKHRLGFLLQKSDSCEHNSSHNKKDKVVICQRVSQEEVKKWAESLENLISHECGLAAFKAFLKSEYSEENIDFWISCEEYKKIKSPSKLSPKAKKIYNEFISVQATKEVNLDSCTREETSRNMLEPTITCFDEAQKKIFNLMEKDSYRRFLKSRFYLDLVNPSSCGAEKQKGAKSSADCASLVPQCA
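MLSMR compounds (23 nl, pin-transferred) preincubated 10 min at room temperature with a 500nM (2x) first reagent, then RGS4 at 900nM (2x) plus Transcreener GDP mix added; fluorescence polarization (620/688 nm) read before and after 90 min at 30 °C.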
Glioma ERSR ind: ER stress response induction in glioma | U87-MG GRP78 promoter luciferase reporter, 16 h | Potency, µM, for the others: at the highest dose activation, usual class: activators | hit rate 0.02% among 420,000; active = well fitted curve in the direction sought with a large enough effect; inconclusive = small, poorly fitted or top-dose-only effect, or another doubt; inactive = no such curve, though single readings can be large; an effect the other way counts as inactive or inconclusive; note: potency is the fitted concentration of half-maximal effect; series mostly up to about 76 µM; % of control where 0% means no effect; nearly all actives have a fitted effect of over 35% in size
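Stably transfected U87-MG human glioma cells carrying a GRP78-based luminescent sensor were seeded at 1000 cells/well, pin-dosed with compounds and incubated 16 h. Luciferase reagent was then added, and end-point luminescence was read after 10 min at room temperature.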
pAkt inh: inhibitors of Akt phosphorylation | Neuro2A IGF-stimulated pAkt S473 HTRF, 20 min; hits give low values | activity change, % for hits at 50 µM | hit rate 0.32% among 360,000 | AID 651550; in the data active = activity change below about -80%; inconclusive = mostly about -51% to -80%; note: % is set by controls: 0 for no effect and ±100 for the full control effect
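Neuro2A cells (4,500/well, DMEM with 0.5% FBS) were treated with compound at a single 50 µM final concentration, stimulated with 6 nM IGF for 20 min at 37 °C, and lysed. Phospho-Akt Ser473 was read by HTRF as 665/615 ratio ×10^4.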
CtBP-E1A blk: blocks the CtBP interaction with E1A; hit rate 0.49% among 340,000; AlphaScreen GST-E1A/His-CtBP binding, 1536-well; hits give low values; AID 651724; activity change, % (no concentration beside the values); note: % is set by controls: 0 for no effect and ±100 for the full control effect
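AlphaScreen with 125 nM GST-E1A and 125 nM His-CtBP (5X stocks) in Tris pH 8.0, 300 mM NaCl, BSA, Tween 20, TCEP. Compounds preincubated 2 h at 37 deg C, then glutathione donor/nickel acceptor beads added for 1 h at 37 deg C in dark.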
Active calls of the source: *; i = inactive; ? = inconclusive; · = not tested or not shown; ! = repeats disagree. Cut-off read from the data, not from the text of the source, unless noted: active = activity change below about -65%; inconclusive = mostly about -30% to -63%; inactive = weaker than that.

SMILES	Six1-Eya2 inh	RGS4 inhibitor	Glioma ERSR ind	pAkt inh	CtBP-E1A blk
NC(Cc1ccc(Cl)cc1)c1csc(Nc2ccccn2)n1 (stereo unspecified)	?	·	-4%	i	-68*
COc1ccc(Cn2c(O)c(/C=N/NC(=O)c3ccncc3)c(=O)[nH]c2=O)cc1	?	13%	-4%	i	?
Cc1cc(/C=C2\C(=O)NC(=O)N(c3ccc(Br)cc3)C2=O)c(C)n1-c1cc(C(=O)O)cc(C(=O)O)c1	-84*	-43%	-2%	i	·
O=C1/C(=C\c2ccccc2)C[C@@]2(O)[C@H]3Cc4ccc(O)c5c4[C@@]2(CCN3CC2CC2)[C@H]1O5	·	·	-12%	·	·
NC[C@@H](CC(=O)O)c1ccc(Cl)cc1	·	·	-4%	·	·
NC(Cc1ccc(F)cc1)c1csc(Nc2ccccn2)n1 (stereo unspecified)	-86*	·	-1%	i	-91*
CC1=C(O)C(=O)C=C2C1=CC=C1[C@]2(C)CC[C@@]2(C)C3C[C@](C)(C(=O)O)CC[C@@]3(C)CC[C@@]12C (stereo partly specified)	·	·	-12%	·	·
c1cc[n+]2c(c1)-c1cccc[n+]1CC2	·	·	-1%	·	·
O=C(N/N=C/c1c(O)n(CCc2ccc(F)cc2)c(=O)[nH]c1=O)c1ccccc1	-9	-12%	4%	i	-5
Cc1c(N=Cc2c(O)n(Cc3ccc(F)cc3)c(=O)[nH]c2=O)c(=O)n(-c2ccccc2)n1C	-2	-27%	0%	·	8
O=C(O)c1cc[c]([Hg][Cl])cc1	-4	6.7µM*!	-3%	i	?
CCC1OC2(C)C(O)C(/C=C/C=C/C=C/c3oc(=O)cc(OC)c3C)OC1(C)C2OC(C)=O (stereo unspecified)	·	·	0%	·	·
Clc1cncc(N2CCNCC2)n1	·	4.2µM*	0%	·	·
NCC(CC(=O)O)c1ccc(Cl)cc1 (stereo unspecified)	7	?	1%	-108%*	3
CC12CCC(=O)CC1CCC1C2CCC2(C)C1CCC2(C)O (stereo unspecified)	·	·	-4%	·	·
Cc1c(N=Nc2c(O)[nH]c(=S)[nH]c2=O)c(=O)n(-c2ccccc2)n1C	-84*	-15%	-4%	i	-93*
C[C@@H]1[C@H](O)[C@@H](C)C=CC=CCCC=CC=CC=CC=C[C@H](O[C@H]2O[C@@H](C)[C@H](O)[C@@H](N)[C@@H]2O)CC2O[C@](O)(C[C@@H](O)[C@H](O)CC[C@@H](O)C[C@@H](O)C[C@@H](O)CC(=O)O[C@H]1C)C[C@H](O)[C@H]2C(=O)O	·	·	-4%	·	·
O=C1[O][Sb-]23[O]C(=O)C([O]2)C2[O][Sb-]4([O]C(=O)C([O]4)C1[O]3)[O]C2=O	·	·	-11%	·	·
NC(Cc1ccc(F)cc1)c1csc(Nc2cnccn2)n1 (stereo unspecified)	-74*	·	-5%	i	-83*
COc1ccc(N2C(=O)NC(=O)/C(=C\c3ccc([N+](=O)[O-])s3)C2=O)cc1	?	?	-9%	i	-21
NC(Cc1ccccc1)c1csc(Nc2ccccn2)n1 (stereo unspecified)	-86*	·	-4%	i	-90*
CN(C)C1C(=O)C(C(N)=O)C(=O)C2(O)C(=O)C3C(=O)c4c(O)cccc4C(C)(O)C3C(O)C12 (stereo unspecified)	·	·	-4%	·	·
CCOc1ccc(-n2c(O)c(N=Nc3c(C)n(C)n(-c4ccccc4)c3=O)c(=O)[nH]c2=O)cc1	-90*	18%	-3%	i	-91*
C=CCn1c(O)c(N=Nc2c(C)n(C)n(-c3ccccc3)c2=O)c(=O)[nH]c1=S	-91*	-29%	-5%	i	-87*
COc1ccc(N2C(=O)NC(=O)/C(=C/c3ccc([N+](=O)[O-])s3)C2=O)cc1	-73*	?	0%	i	·
CCn1c(O)c(/C=N/NC(=O)c2ccccc2)c(=O)[nH]c1=S	-93*	14%	3%	i	-91*
CCC(=O)OC1[C@@H](N2CCCCC2)C[C@H]2[C@@H]3CC[C@H]4C[C@H](OC(C)=O)[C@@H](N5CCCCC5)C[C@]4(C)[C@H]3CC[C@]12C (stereo partly specified)	·	·	14%	·	·
